We go through 10 compounds from PubChem BioAssay.

SMILES strings stand for the structures. Calls of active or inactive are those of the source.

The experiment is described as follows: growth effects on S. cerevisiae YJM789 – YJM789 clinical isolate, OD600, 24 h, basal, primary screen (AID 1089).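 Note: growth of clinical yeast isolate S. cerevisiae YJM 789 seeded 1000 cells per well; test concentration not given here.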 To be noted: higher = more signal, called active from +8 up or from −8 down.
`O=C1C=C[C@@H](O)[C@@H]2[C@@H]3C(=O)N(C4CCCCC4)C(=O)[C@@H]3CC[C@@H]12`: the z-score is 0.126 (inactive). For `C[C@@H]1CC[C@H]2C(=O)OC(Cc3ccccc3)CN2[C@H]1c1ccc(Br)cc1` (stereo not given in full), the z-score was 0.127 (inactive).

For `O=C1[C@H]2[C@H]3[C@H](O)[C@H](O)CC(=NO[C@@H]4O[C@H](CO)[C@@H](O)[C@H](O)[C@H]4O)[C@H]3CC[C@H]2C(=O)N1c1ccc(F)cc1F`, the z-score was -0.484 (inactive). `COc1ccc(COC(=O)NN=C2C[C@@H](O)[C@@H](O)[C@@H]3[C@@H]4C(=O)N([C@@H](C)c5ccccc5)C(=O)[C@@H]4CC[C@H]23)cc1`: the z-score was -0.21 (inactive).

On to `CC(=O)OC[C@H]1O[C@H](CC=NO[C@H](C)c2cn([C@@H]3COC[C@H]3O)nn2)C=C[C@@H]1OC(C)=O`, for which the z-score was -2 (inactive).

As for `COc1ccc(O[C@H]2C=C[C@@H](c3ccccc3)O[C@@H]2CO)cc1`, the z-score is 0.711 (inactive). `CCOC(=O)[C@H](Cc1ccccc1)NC(=O)CCC1CC(OC(=O)NCCc2ccc(F)cc2)CC2(CCCC(COC(=O)NCCOc3ccccc3)O2)O1` (stereo not given in full): the z-score was -0.0952 (inactive). On to `O=C1C[C@@H](O)[C@@H](O)[C@@H]2[C@@H]3C(=O)N(C4CCCCC4)C(=O)[C@@H]3CC[C@@H]12`, for which the z-score was 0.93 (inactive). Under `CC(CCN1CCCCc2nc(C)c(C)cc21)=NO[C@@H](C)c1cc(-c2c(C)cc(C)cc2C)no1` stands -1.73 (inactive). Consider `CCOC(=O)[C@H](CC(C)C)NC(=O)CCC1CC(OC(=O)NCc2ccc3c(c2)OCO3)CC2(CCCC(COC(=O)NCCOc3ccccc3)O2)O1` (stereo not given in full), for which the z-score was -0.337 (inactive).
